From PubChem BioAssay (NCATS)
Values without a mark were called inactive. Records with an inconclusive call do not appear. Calls of active or inactive are those of the source. Unless noted, calls follow the shape of the dose curve; as a rule, active = well fitted curve in either direction with a large enough effect (not every such curve was filed as active); inconclusive = small, poorly fitted or top-dose-only effect, or another doubt; inactive = flat fitted curve, though single readings scatter.

Tests used:
[1] = target: Lysosomal acid glucosylceramidase (Homo sapiens) (UniProt P04062); test: Glucocerebrosidase-p2 (AID 348; in the data active = potency below about 10 µM; also: potency is read from the fitted curve at half-maximal effect); settings: purified GBA, blue fluorogenic substrate, 40 min
Sequence of Lysosomal acid glucosylceramidase (Homo sapiens) (P04062 whole entry, looked up): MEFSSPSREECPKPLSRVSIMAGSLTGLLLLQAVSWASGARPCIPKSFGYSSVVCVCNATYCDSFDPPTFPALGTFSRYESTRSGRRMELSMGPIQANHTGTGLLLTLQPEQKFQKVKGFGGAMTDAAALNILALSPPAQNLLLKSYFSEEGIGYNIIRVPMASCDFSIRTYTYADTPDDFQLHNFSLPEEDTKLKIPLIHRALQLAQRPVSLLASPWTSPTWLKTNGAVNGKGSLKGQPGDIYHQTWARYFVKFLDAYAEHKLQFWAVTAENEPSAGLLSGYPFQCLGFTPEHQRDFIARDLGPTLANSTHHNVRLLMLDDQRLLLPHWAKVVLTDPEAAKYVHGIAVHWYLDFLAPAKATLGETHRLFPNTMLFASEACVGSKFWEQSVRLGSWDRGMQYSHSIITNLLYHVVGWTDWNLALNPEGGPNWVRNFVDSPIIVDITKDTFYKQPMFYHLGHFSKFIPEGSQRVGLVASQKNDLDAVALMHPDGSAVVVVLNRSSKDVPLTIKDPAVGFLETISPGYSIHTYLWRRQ
In short: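 Compounds titrated from 0.6 nM upwards against 0.2 nM enzyme in pH 5.9 citric acid/KH2PO4, taurocholate, tween-20; blue fluorogenic substrate 80 uM, 40 min room temperature, stopped and read Ex 365/Em 440 for AC50.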

[2] = AP1 Signaling Pathway (AID 357); settings: ME-180 AP-1-bla reporter, EGF-induced, beta-lactamase ratio, 5 h; at 7.69 µM (top of the series) unless noted;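 also: ME-180 reporter cells stimulated with EGF at its EC50 level; % is scaled to controls: 0 for no effect and ±100 for the full control effect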
In short: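 AP-1-bla ME-180 cells, Opti-MEM + 0.5% dialyzed FBS, plated overnight 37 °C. Cpd titration + EC50 EGF, 5 h 37 °C. CCF4 2.5 h RT; ex 405, em 460/530 ratio → %activity, AC50.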

[3] = NFAT Signaling Pathway (AID 444); settings: Jurkat NFAT-bla M1, carbachol, beta-lactamase ratio, 5 h; at 7.69 µM (top of the series) unless noted;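 also: carbachol stimulus at about its EC50 of 1 µM final; % is scaled to controls: 0 for no effect and ±100 for the full control effect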
In short: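 Jurkat cells carrying an NFAT-driven β-lactamase reporter and co-transfected muscarinic M1 receptor were treated with compound plus carbachol (1 uM final, an EC50 level) for 5 h at 37 °C. CCF4 loading followed for 1 h at RT; 460/530 nm ratio gave %activity.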

[4] = Stat Signaling Pathway (AID 446); settings: ME-180 SIE beta-lactamase reporter, IL-6 stimulated, 5 h; at 7.69 µM (top of the series) unless noted;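 also: ME-180 cervical cancer cells given 40 pM IL-6 alongside compound; SIE-controlled beta-lactamase reporter measured as 460/530 nm FRET emission ratio; % is scaled to controls: 0 for no effect and ±100 for the full control effect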
In short: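 Screening format detects activators and inhibitors alike: ME-180 SIE-bla cells stimulated at 40 pM IL-6 for 5 hrs with compound, then dual-emission beta-lactamase read at 405 nm excitation.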

[5] = target: Glucocorticoid receptor (Homo sapiens) (UniProt P04150); test: GR-GFP Redistribution (AID 450;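 active = compounds whose dose series gives a full or clear partial fitted curve of increased nuclear translocation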; also: potency is read from the fitted curve at half-maximal effect); settings: U2OS GR-GFP nuclear translocation, laser cytometry, 2 h
Sequence of Glucocorticoid receptor (Homo sapiens) (P04150 whole entry, looked up, the tested form may be a part): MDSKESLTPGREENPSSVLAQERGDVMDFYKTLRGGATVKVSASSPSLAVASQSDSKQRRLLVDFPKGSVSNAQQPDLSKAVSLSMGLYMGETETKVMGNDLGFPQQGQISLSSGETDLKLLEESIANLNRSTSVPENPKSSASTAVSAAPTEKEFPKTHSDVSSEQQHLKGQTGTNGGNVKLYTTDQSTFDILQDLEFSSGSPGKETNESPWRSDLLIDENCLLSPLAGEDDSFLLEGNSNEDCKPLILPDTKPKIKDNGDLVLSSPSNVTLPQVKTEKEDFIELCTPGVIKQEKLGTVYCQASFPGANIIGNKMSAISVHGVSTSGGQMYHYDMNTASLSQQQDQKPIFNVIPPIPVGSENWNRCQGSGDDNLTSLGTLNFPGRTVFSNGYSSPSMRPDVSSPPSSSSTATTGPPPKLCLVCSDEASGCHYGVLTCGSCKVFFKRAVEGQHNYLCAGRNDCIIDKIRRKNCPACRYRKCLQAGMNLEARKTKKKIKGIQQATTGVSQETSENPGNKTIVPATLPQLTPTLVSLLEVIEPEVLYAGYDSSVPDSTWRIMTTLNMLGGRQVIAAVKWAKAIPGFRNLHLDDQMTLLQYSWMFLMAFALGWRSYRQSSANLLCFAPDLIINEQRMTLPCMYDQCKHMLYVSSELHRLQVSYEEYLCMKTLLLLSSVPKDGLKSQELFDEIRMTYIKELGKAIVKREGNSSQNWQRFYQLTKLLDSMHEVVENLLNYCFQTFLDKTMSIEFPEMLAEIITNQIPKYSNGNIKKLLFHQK

[6] = target: Glucocorticoid receptor (Homo sapiens) (UniProt P04150); test: GR-EFC Redistribution (AID 451; calls by dose curve; also: potency is read from the fitted curve at half-maximal effect); settings: CHO-K1 GR-EFC translocation, beta-gal luminescence, 2 h
In short: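 CHO-K1 cells stably expressing nuclear-localized β-gal enzyme acceptor and GR fused C-terminally to the enzyme donor fragment; ligand-driven nuclear translocation restores β-gal by complementation. Compounds titrated up to 46 uM final, 2 h at 37 °C; luminescence read.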

[7] = target: Mitogen-activated protein kinase 10 (Mus musculus) (UniProt Q61831); test: JNK3 AlphaScreen Assay (AID 530); settings: JNK3 lysate, c-Jun phosphorylation; series mostly up to 57.1 µM;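 also: kinase came from lysate of stimulated human HepG2 cells; signal reports phosphorylation of biotinylated GST-cJun 1-79 at Ser73 with 10 µM ATP; % is scaled to controls: 0 for no effect and ±100 for the full control effect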
In short: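 Inhibitors reduce antibody binding to phosphorylated biotin-cJun, lowering AlphaScreen luminescence. Lysates from HepG2 cells pre-activated by IL-1beta plus TNF-alpha supplied JNK3; compounds were titrated.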

[8] = target: 3',5'-cyclic-AMP phosphodiesterase 4B (Homo sapiens) (UniProt Q07343); test: qHTS Assay for Inhibitors of PDE-IV (AID 607; active = well fitted activation curve with a large enough effect in the main read-out, with a control signal flat, not every such curve was filed as active; also: % of control where 0% means no effect); settings: HEK293 ACTOne CNG channel cells, membrane potential fluorescence; series mostly up to 22.9 µM
Sequence of 3',5'-cyclic-AMP phosphodiesterase 4B (Homo sapiens) (Q07343 whole entry, looked up): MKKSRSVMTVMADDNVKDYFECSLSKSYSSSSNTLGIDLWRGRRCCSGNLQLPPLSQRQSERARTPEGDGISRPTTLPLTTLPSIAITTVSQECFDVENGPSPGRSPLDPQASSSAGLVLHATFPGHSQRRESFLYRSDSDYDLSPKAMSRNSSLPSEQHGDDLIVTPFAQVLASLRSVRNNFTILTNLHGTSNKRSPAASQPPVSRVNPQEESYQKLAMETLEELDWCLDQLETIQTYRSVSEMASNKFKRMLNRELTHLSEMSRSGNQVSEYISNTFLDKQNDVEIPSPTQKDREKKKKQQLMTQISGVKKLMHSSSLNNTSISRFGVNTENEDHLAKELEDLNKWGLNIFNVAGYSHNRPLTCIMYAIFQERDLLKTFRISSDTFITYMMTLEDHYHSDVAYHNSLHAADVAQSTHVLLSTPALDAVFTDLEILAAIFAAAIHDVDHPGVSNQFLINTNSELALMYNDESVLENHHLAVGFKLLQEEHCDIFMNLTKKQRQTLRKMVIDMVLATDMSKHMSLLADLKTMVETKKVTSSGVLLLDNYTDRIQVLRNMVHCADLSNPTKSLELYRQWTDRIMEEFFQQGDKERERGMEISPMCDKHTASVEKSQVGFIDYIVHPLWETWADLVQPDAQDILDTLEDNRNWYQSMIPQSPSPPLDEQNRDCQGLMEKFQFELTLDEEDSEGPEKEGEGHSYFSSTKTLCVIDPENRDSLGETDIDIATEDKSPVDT
In short: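 The readout is membrane depolarisation from a cAMP-sensing CNG channel, detected with a potential dye at ex 535/em 590. Cells were HEK293-derived (endogenous PDE-IV) at 1000 cells/well, titrated up to 22.9 uM final.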

[9] = Primary qHTS for small molecule stabilizers of the endoplasmic reticulum resident proteome: Secreted ER Calcium Modulated Protein (SERCaMP) assay (AID 1508630; active = well fitted curve in the direction sought with a large enough effect; an effect the other way counts as inactive or inconclusive; also: % is scaled to controls: 0 for no effect and ±100 for the full control effect); settings: SH-SY5Y GLuc-SERCaMP (Gaussia luciferase released on ER calcium loss) secretion, thapsigargin, luminescence; series mostly up to 38.4 µM
In short: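 GLuc-SERCaMP-expressing SH-SY5Y cells, pretreated 16 h with compound, are challenged with thapsigargin to empty ER calcium stores; after 4 h, coelenterazine is added directly to the medium and luminescence is imaged.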

[10] = target: Cytochrome P450 3A4 (Homo sapiens) (UniProt P08684); test: qHTS Assay for Inhibitors and Substrates of Cytochrome P450 3A4 (AID 884; active = well fitted curve in the direction sought with a large enough effect; an effect the other way counts as inactive or inconclusive; also: potency is read from the fitted curve at half-maximal effect; nearly all actives have a fitted effect of over 50% in size); settings: recombinant CYP3A4, Luciferin-PPXE luminescence; series mostly up to 57.1 µM
Sequence of Cytochrome P450 3A4 (Homo sapiens) (P08684 whole entry, looked up): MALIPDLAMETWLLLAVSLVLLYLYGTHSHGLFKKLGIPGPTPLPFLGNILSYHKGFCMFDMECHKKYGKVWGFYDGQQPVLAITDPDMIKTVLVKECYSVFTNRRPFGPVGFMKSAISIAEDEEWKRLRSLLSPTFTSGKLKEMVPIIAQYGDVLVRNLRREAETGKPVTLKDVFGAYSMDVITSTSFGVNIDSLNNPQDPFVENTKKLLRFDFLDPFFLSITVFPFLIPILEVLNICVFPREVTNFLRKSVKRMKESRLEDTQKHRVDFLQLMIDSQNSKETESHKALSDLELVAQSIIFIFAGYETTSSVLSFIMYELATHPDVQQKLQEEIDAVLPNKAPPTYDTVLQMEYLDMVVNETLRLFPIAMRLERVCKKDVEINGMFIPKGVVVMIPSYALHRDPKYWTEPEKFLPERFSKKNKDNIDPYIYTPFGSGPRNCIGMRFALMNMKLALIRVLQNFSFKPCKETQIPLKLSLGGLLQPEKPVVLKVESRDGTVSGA
In short: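 20 nM human CYP3A4 with 25 uM Luciferin-PPXE (at KM) in 200 mM KPO4, preincubated 10 min with compound; NADPH regeneration started a 60 min RT reaction. Luciferin detected by luminescence, normalized to 57 uM ketoconazole as full inhibition.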

[11] = target: Cytochrome P450 3A4 (Homo sapiens) (UniProt P08684); test: qHTS Assay for Activators of Cytochrome P450 3A4 (AID 885; active = well fitted curve in the direction sought with a large enough effect; an effect the other way counts as inactive or inconclusive; also: nearly all actives have a fitted effect of over 65% in size); settings: recombinant CYP3A4, Luciferin-PPXE luminescence, 60 min; series mostly up to 57.1 µM
In short: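 Steps: enzyme/substrate mix dispensed; compound added, 10 min RT; NADPH regeneration solution added, 60 min RT; luciferin detection buffer stops reaction; 20 min later luminescence measured.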

## Cn1c(=O)c(-c2cc(F)cc(F)c2)nc2cnc(Oc3cccc(Cl)c3)nc21
[1]
  Potency: > 11.4 µM
[2]
  activity change, negative = inhibition: -16%
[3]
  activity change, negative = inhibition: -4.07%
[4]
  activity, negative = inhibition: 7.63%
[5]
  Potency: > 9.22 µM
[6]
  Potency: > 46 µM
[7]
  Potency: inactive
[8]
  Potency: inactive
[9]
  outcome: inactive

## COc1ccc(C(=O)N2CCC3(CCN(C(=O)Nc4ccccc4)CC3)CC2)cc1
[1]
  Potency: > 11.4 µM
[2]
  activity change, negative = inhibition: 0.785%
[3]
  activity change, negative = inhibition: 6.48%
[4]
  activity, negative = inhibition: -6.61%
[6]
  Potency: > 46 µM
[7]
  Potency: inactive
[8]
  Potency: inactive
[9]
  outcome: inactive

## COc1ncc2nc(-c3cc(F)cc(F)c3)c(=O)n(Cc3cccs3)c2n1
[1]
  Potency: > 11.4 µM
[2]
  activity change, negative = inhibition: 14.2%
[3]
  activity change, negative = inhibition: -10.4%
[4]
  activity, negative = inhibition: 4.55%
[5]
  Potency: > 9.22 µM
[6]
  Potency: > 46 µM
[7]
  Potency: inactive
[8]
  Potency: inactive
[9]
  outcome: inactive

## COc1ccc(-c2nc3cnc(OC)nc3n(Cc3cccc(OC)c3)c2=O)cc1
[1]
  Potency: > 11.4 µM
[2]
  activity change, negative = inhibition: -4%
[3]
  activity change, negative = inhibition: -10.2%
[4]
  activity, negative = inhibition: 27.2%
[5]
  Potency: > 9.22 µM
[6]
  Potency: > 46 µM
[7]
  Potency: inactive
[10]
  Potency: 2.51 µM (active)
[11]
  Potency: inactive
[9]
  outcome: inactive

## O=c1c(-c2ccc(F)c(F)c2)nc2cncnc2n1Cc1ccc(F)cc1
[1]
  Potency: > 11.4 µM
[2]
  activity change, negative = inhibition: 2.91%
[3]
  activity change, negative = inhibition: -2.88%
[4]
  activity, negative = inhibition: 1.58%
[5]
  Potency: > 9.22 µM
[6]
  Potency: > 46 µM
[7]
  Potency: inactive
[8]
  Potency: inactive
[9]
  outcome: inactive

## O=c1c(-c2ccc(F)cc2)nc2cnc(Nc3ccccc3)nc2n1C1CC1
[1]
  Potency: > 11.4 µM
[2]
  activity change, negative = inhibition: -14%
[3]
  activity change, negative = inhibition: -2.3%
[4]
  activity, negative = inhibition: -3.65%
[5]
  Potency: > 9.22 µM
[6]
  Potency: > 46 µM
[7]
  Potency: inactive
[8]
  Potency: inactive
[9]
  outcome: inactive

## COc1ccc(Oc2ncc3ncc(=O)n(Cc4cccc(OC)c4)c3n2)cc1
[1]
  Potency: > 11.4 µM
[2]
  activity change, negative = inhibition: -25.4%
[3]
  activity change, negative = inhibition: -6.25%
[4]
  activity, negative = inhibition: -3%
[5]
  Potency: > 9.22 µM
[6]
  Potency: > 46 µM
[7]
  Potency: inactive
[8]
  Potency: inactive
[9]
  outcome: inactive

## O=c1c(-c2cccc(F)c2)nc2cncnc2n1Cc1ccccc1
[1]
  Potency: > 11.4 µM
[2]
  activity change, negative = inhibition: -7.86%
[3]
  activity change, negative = inhibition: -7.28%
[4]
  activity, negative = inhibition: -8.08%
[5]
  Potency: > 9.22 µM
[6]
  Potency: > 46 µM
[11]
  Potency: inactive
[9]
  outcome: inactive

## COCCn1c(=O)c(-c2ccc(F)cc2)nc2cnc(Oc3cccc(Cl)c3)nc21
[1]
  Potency: > 11.4 µM
[2]
  activity change, negative = inhibition: 1.58%
[3]
  activity change, negative = inhibition: -15.6%
[4]
  activity, negative = inhibition: -8.51%
[5]
  Potency: > 9.22 µM
[6]
  Potency: > 46 µM
[7]
  Potency: inactive
[8]
  Potency: inactive
[9]
  outcome: inactive

## CS(=O)(=O)N1CCC2(CCCN(Cc3cc(C(F)(F)F)cc(C(F)(F)F)c3)C2)CC1
[1]
  Potency: > 11.4 µM
[2]
  activity change, negative = inhibition: 20%
[3]
  activity change, negative = inhibition: -14.4%
[4]
  activity, negative = inhibition: 5.1%
[6]
  Potency: > 46 µM
[7]
  Potency: inactive
[8]
  Potency: inactive
[9]
  outcome: inactive

## COc1ncc2nc(C)c(=O)n(Cc3cccs3)c2n1
[1]
  Potency: > 11.4 µM
[2]
  activity change, negative = inhibition: -2.91%
[3]
  activity change, negative = inhibition: -7.05%
[4]
  activity, negative = inhibition: -7.75%
[5]
  Potency: > 9.22 µM
[6]
  Potency: > 46 µM
[7]
  Potency: inactive
[8]
  Potency: inactive
[9]
  outcome: inactive

## N#Cc1cccc(NC(=O)N2CC[C@@]3(CCCN(C(=O)c4csnn4)C3)C2)c1
[1]
  Potency: > 11.4 µM
[2]
  activity change, negative = inhibition: -20.4%
[3]
  activity change, negative = inhibition: 10.2%
[4]
  activity, negative = inhibition: -5.12%
[6]
  Potency: > 46 µM
[7]
  Potency: inactive
[8]
  Potency: inactive
[9]
  outcome: inactive

## COc1ccc(-n2c(=O)c(-c3ccc(F)cc3)nc3cnc(OC)nc32)cc1
[1]
  Potency: > 11.4 µM
[2]
  activity change, negative = inhibition: -6.43%
[3]
  activity change, negative = inhibition: 8.51%
[4]
  activity, negative = inhibition: -13.4%
[5]
  Potency: > 9.22 µM
[6]
  Potency: > 46 µM
[7]
  Potency: inactive
[8]
  Potency: inactive
[11]
  Potency: inactive
[9]
  outcome: inactive

## COc1cccc(Cn2c(=O)c(-c3ccc(F)c(F)c3)nc3cncnc32)c1
[1]
  Potency: > 11.4 µM
[2]
  activity change, negative = inhibition: -5.97%
[3]
  activity change, negative = inhibition: -0.724%
[4]
  activity, negative = inhibition: 2.07%
[5]
  Potency: > 9.22 µM
[6]
  Potency: > 46 µM
[8]
  Potency: inactive
[9]
  outcome: inactive

## O=C(c1csnn1)N1CCC[C@@]2(CCN(Cc3ccccc3)C2)C1
[1]
  Potency: > 11.4 µM
[2]
  activity change, negative = inhibition: -14.5%
[3]
  activity change, negative = inhibition: 1.87%
[4]
  activity, negative = inhibition: -1.23%
[6]
  Potency: > 46 µM
[7]
  Potency: inactive
[8]
  Potency: inactive
[9]
  outcome: inactive

## COc1cccc(Cn2c(=O)c(-c3cccc(Cl)c3)nc3cncnc32)c1
[1]
  Potency: > 11.4 µM
[2]
  activity change, negative = inhibition: -20.4%
[3]
  activity change, negative = inhibition: -10.8%
[4]
  activity, negative = inhibition: -8.57%
[5]
  Potency: > 9.22 µM
[6]
  Potency: > 46 µM
[8]
  Potency: inactive
[9]
  outcome: inactive

## COc1cccc(Cn2c(=O)c(-c3cccc(F)c3)nc3cncnc32)c1
[1]
  Potency: > 11.4 µM
[2]
  activity change, negative = inhibition: -9.03%
[3]
  activity change, negative = inhibition: -6.22%
[4]
  activity, negative = inhibition: -7.22%
[5]
  Potency: > 9.22 µM
[6]
  Potency: > 46 µM
[7]
  Potency: inactive
[8]
  Potency: inactive
[11]
  Potency: inactive
[9]
  outcome: inactive
